Screen size: about 360,000 compounds; about 680 (0.19%) were called active. This is one part of a sample in which actives are shown more often than they occur. Rule as the data show it: active = inhibition above about 25%; inactive = the rest.

In the assay the target is Arf-GAP with SH3 domain, ANK repeat and PH domain-containing protein 1 (Homo sapiens) (UniProt Q9ULH1). The assay can be described thus: inhibitors of human ASAP1 ArfGAP activity, primary screen, biochemical, fluorescence polarization (AID 624377).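 Also: 0% = vehicle with enzyme and substrate and 100% = no enzyme.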 The conditions noted are these: ASAP1-stimulated ARF1 GTP hydrolysis, GDP FP detection; at 16.5 µM; active compounds read high. For orientation: In fluorescence polarisation assays a small probe gives low polarisation when free and higher when bound to something large.
Arf-GAP with SH3 domain, ANK repeat and PH domain-containing protein 1 (Homo sapiens), sequence (Q9ULH1 325-724 limits assumed): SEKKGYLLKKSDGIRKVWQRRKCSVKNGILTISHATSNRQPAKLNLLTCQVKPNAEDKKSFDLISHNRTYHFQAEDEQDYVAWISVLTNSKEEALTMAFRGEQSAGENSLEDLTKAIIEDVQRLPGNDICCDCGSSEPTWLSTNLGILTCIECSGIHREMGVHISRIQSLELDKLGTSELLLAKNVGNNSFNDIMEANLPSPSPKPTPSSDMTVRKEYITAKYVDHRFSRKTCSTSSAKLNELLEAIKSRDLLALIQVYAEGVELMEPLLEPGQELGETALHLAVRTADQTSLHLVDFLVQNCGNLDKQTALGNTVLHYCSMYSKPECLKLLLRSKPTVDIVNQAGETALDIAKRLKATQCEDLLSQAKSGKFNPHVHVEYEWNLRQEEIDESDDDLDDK
As usually defined, the inhibition is the relative decrease from the control value, in per cent. On to `C#CCNc1ccc(C(=O)OCC)cc1`, for which the inhibition is -6.34% (inactive). For the molecule `N#Cc1ccc(OCCCN2CCC(C(O)(c3ccccc3)c3ccccc3)CC2)c(F)c1`, the inhibition is 12.3% (inactive). For the molecule `COC(=O)c1ccc(CN2C(=O)[C@]3(OCCC=C[C@H]3C)c3c(Br)cccc32)cc1`, the inhibition was 8.64% (inactive).

In the case of `C[C@@H]1CN([C@H](C)CO)C(=O)CCCn2cc(nn2)CO[C@H]1CN(C)C(=O)Nc1ccc(N2CCCCC2)cc1`, the inhibition was -5.8% (inactive). Regarding `COc1ccc(-c2cc(NC=O)c3ncc(-c4cccc(C(=O)N(C)C)c4)n3c2)c(OC)c1`, the inhibition was -1.85% (inactive). Under `Cc1ccc(N)cc1CN1CCN(c2ncc(Cc3ccccc3)cn2)CC1` stands 12% (inactive); under `COc1cc(Nc2nc3ccc(Cl)cc3n3cnnc23)cc(OC)c1OC`, -7.78% (inactive); under `CC[C@H](C)[C@H]1CNC(=O)C(=O)N1CC1CCN(CCc2ccc(OC)c(OC)c2)CC1`, -3.91% (inactive). `CCOC(=O)N1CCN(C(=O)C[C@H]2C[C@@]3(C(=O)OC)C(=C[C@H](C4CCCC4)O[C@@H]3C)N(Cc3ccccc3)C2=O)CC1`: the inhibition is -6.46% (inactive). With `COC(=O)[C@]12C[C@H](CC(=O)NCc3ccccc3)C(=O)N(CCC3=CCCCC3)C1=C[C@H](C(C)(C)C)O[C@@H]2C`, the inhibition was -6.37% (inactive).

Consider `CN(C)C(=O)c1cccc(-c2cnc3c(NC=O)cc(-c4ccc(C(=O)N5CCOCC5)cc4)cn23)c1`, for which the inhibition is -9.18% (inactive). Under `CCN1C(=O)N[C@@H]2C[C@H](C(=O)N3CCCC3)[C@H](C)[C@H](c3ccccc3)C[C@@H]21` stands 9.08% (inactive); under `O=C(N/N=C/c1cccc([N+](=O)[O-])c1)C1CC(=O)N(c2ccc(Br)cc2)C1` (stereo unspecified), -8.22% (inactive).

`CN(C)C(=O)c1ccc(NC(=O)c2ccccc2-c2ccccc2)cc1`: the inhibition is 6.53% (inactive). As to `CSc1ccc(Oc2cccc3c2S(=O)(=O)N([C@H](C)c2ccccc2)C[C@@H](COCc2ccccc2)O3)cc1C`, the inhibition is 0.74% (inactive).

`COc1cccc(CC(=O)N2CCN(C(=O)C(=O)c3cccc(C(F)(F)F)c3)CC2)c1`: the inhibition was 3.01% (inactive). Regarding `COC(=O)Cc1nnn2c1[C@H](C)[C@@H](OC)c1cc(Br)ccc1-2`, the inhibition was 8.77% (inactive). On to `O=c1[nH]c(-c2ccccc2)cn1C1CCN(Cc2ccc(-c3nc4ccc(F)cc4nc3-c3ccccc3)cc2)CC1`, for which the inhibition is 6.64% (inactive). Turning to `O=C(N[C@H](Cc1ccccc1)C(=O)N1CCCN(Cc2cccs2)CC1)[C@H]1O[C@@H](n2ccc(=O)[nH]c2=O)[C@H](O)[C@@H]1O`, the inhibition is -8.2% (inactive).

For `CCc1c(-c2ccccc2OC)ncn1CCc1ccccc1OC`, the inhibition was 8.29% (inactive). With `O=S1(=O)c2c(cccc2N2CCCCC2)O[C@H](COCc2ccccc2)CN1C1CC1`, the inhibition was -0.37% (inactive).

With `COc1ccccc1Cc1c(-c2ccc(F)cc2)nc2ccc(C)cn12`, the inhibition was -3.6% (inactive).

For `O=C(NN=Cc1ccco1)C(=O)Nc1ccc(Cl)c([N+](=O)[O-])c1`, the inhibition was 3.05% (inactive).

For the molecule `COC(=O)c1ccc(NC(=O)C(C)N2C(=O)c3ccccc3C2=O)cc1` (stereo unspecified), the inhibition is 2.27% (inactive). On to `COC(=O)[C@]12C[C@H](CC(=O)NCc3cccc(C(F)(F)F)c3)C(=O)N(Cc3ccc4c(c3)OCO4)C1=C[C@H](COCc1ccccc1)O[C@@H]2C`, for which the inhibition is 2.38% (inactive). `COc1ccccc1CCn1cnc(-c2ccccc2)c1C(C)C`: the inhibition is 16.9% (inactive). Turning to `C[C@@H]1ON(C)[C@H]2C[C@H]3c4cc(N5CCOCC5)ccc4CCN3C[C@@H]12`, the inhibition is 11.7% (inactive). Under `C=CCC[C@H](CCCCC)OC(=O)/C=C/[C@H](O)[C@@H](O)C[C@@H](O)CC=C` stands 5.11% (inactive); under `C#CCN([C@@H](C)C(=O)OCC)S(=O)(=O)c1ccc(Br)cc1F`, 3.17% (inactive).

Turning to `COC(=O)C1=C(C(=O)OC)C2C=C(C(C)C)C1C(=O)C2(C)O` (stereo unspecified), the inhibition was -14.9% (inactive).

With `C[C@H]1[C@H](c2ccccc2)Oc2cc(Br)ccc2S(=O)(=O)N1Cc1cccc(F)c1`, the inhibition is -15.2% (inactive). As for `O=C(NCc1ccccc1)[C@H]1CCCN1C(=O)[C@H]1CCCN1C(=O)N1CCOCC1`, the inhibition was 11.6% (inactive). With `Fc1ccc(-c2ccc(-c3nn4c(-c5ccco5)nnc4s3)o2)cc1`, the inhibition was -2.12% (inactive).

On to `CC(=O)C1=C(C)N(Cc2ccc(Cl)cc2)C(=S)NC1c1ccc(F)cc1` (stereo unspecified), for which the inhibition is -0.95% (inactive). Under `CCCCNc1cccc2c1S(=O)(=O)N[C@@H](C)CO2` stands 5.97% (inactive); under `CCN(CC)c1ccc2cc(C(N)=O)/c(=N\NC(=O)c3ccncc3)oc2c1`, 26.4% (active). As to `Cc1cc(N2CCN(C(=O)OC(C)(C)C)C[C@H]2C)ccc1N1CCN(Cc2ccccc2)[C@H](C)C1`, the inhibition is 0.89% (inactive). With `C[C@@H](CN1C2=NC[C@@H](Cc3ccccc3)N2C[C@H]1Cc1ccc(O)cc1)NC(=O)CCC1CCCCC1`, the inhibition was -1.15% (inactive).

As to `Brc1ccc(COCCc2cn(Cc3ccccc3)c3ccccc23)cc1`, the inhibition is -1.81% (inactive).

On to `CC1CCN(C(=O)c2ncn3c2C(=O)N[C@@H](C)C3)CC1`, for which the inhibition was 1.95% (inactive). As for `N#Cc1cccc(C(=O)NCC2CCN(C(=O)C(=O)c3cc4ccccc4o3)CC2)c1`, the inhibition is -11.4% (inactive).

With `CCCCCCCCN1C(=O)[C@@H](CC(=O)NCc2ccccc2)C[C@@]2(C(=O)OC)C1=C[C@H](C(C)(C)C)O[C@@H]2C`, the inhibition is 4.65% (inactive). With `CCCCCCCCN1C(=O)[C@@H](CC(=O)NCCCC)C[C@@]2(C(=O)OC)C1=C[C@H](C(C)(C)C)O[C@@H]2C`, the inhibition is -1.77% (inactive).

Take `O=c1/c(=C/c2ccc(CNS(=O)(=O)c3ccccc3)o2)sc2n1CCN=2`: the inhibition was 26% (active). For the molecule `Cc1ccc(NC(=O)N2c3ccccc3SC2c2ccco2)c(C)c1` (stereo unspecified), the inhibition was 0.24% (inactive). Take `Cc1ccc2nc(CN(C)C(=O)[C@@H](Cc3ccccc3)NC(=O)[C@H]3O[C@@H](n4ccc(=O)[nH]c4=O)[C@H](O)[C@@H]3O)[nH]c2c1`: the inhibition was -16.7% (inactive).

For `CCOC(=O)/C=C/c1ccccc1O`, the inhibition was 8.09% (inactive). For `COc1ccc(C(CNC(=O)c2cccc(NS(=O)(=O)c3ccc(C)c(F)c3)c2)N2CCCC2)cc1` (stereo unspecified), the inhibition was -8.53% (inactive). Take `Cc1cc(OC(=O)NCCc2ccc(F)cc2)ccc1F`: the inhibition was -5.01% (inactive). For the molecule `O=C(O)Cn1cnc2c(NCc3ccccc3)ncnc21`, the inhibition is -0.64% (inactive). For the molecule `CC[C@H](NC(=O)[C@H](Cc1ccccc1)NC(=O)[C@H]1O[C@@H](n2cnc3c(=O)[nH]c(N)nc32)[C@H](O)[C@@H]1O)c1ccccc1`, the inhibition was 3.49% (inactive). On to `O=S(=O)(NCc1ccccc1)c1ccc(S(=O)(=O)N2CCCC2)cc1`, for which the inhibition was 16.8% (inactive). For `CC(C)C[C@H](NC(=O)CC1CCCC1)C(=O)N1CCC[C@H]1C(=O)NCc1ccccc1` the value was -6.9% (inactive); for `O=C(NS(=O)(=O)c1cccs1)[C@H]1O[C@@H](n2ccc(=O)[nH]c2=O)[C@H](O)[C@@H]1O`, -0.42% (inactive); for `COc1ccc(S(=O)(=O)Nc2ccc3c(c2)C(=O)N([C@H](C)CO)C[C@H](C)[C@@H](CN(C)C)OCCCC[C@H](C)O3)cc1`, -2.07% (inactive). In the case of `CC(=O)c1cccc(-c2cnc3c(NC=O)cc(-c4ccc(N5CCN(C)CC5)cc4)cn23)c1`, the inhibition was 39.8% (active). Consider `Nc1[nH]c(C(=O)c2ccc(Br)cc2)c(-c2ccc3c(c2)OCO3)c1C(=O)NCCc1c[nH]c2ccccc12`, for which the inhibition is 9.33% (inactive). `O=C(NCc1ccccc1)[C@@H]1CCCN1C(=O)[C@H]1CCCN1C(=O)c1cccc(Cl)c1`: the inhibition was 5.06% (inactive). For `COC(=O)[C@]12C[C@H](CC(=O)NCCC(C)C)C(=O)N(CCc3ccc(OC)c(OC)c3)C1=C[C@H](C(C)(C)C)O[C@@H]2C`, the inhibition was 10.4% (inactive). Regarding `COc1ccc(NC(=O)N(C)C[C@@H]2OCCCC[C@@H](C)Oc3ccc(NC(=O)NC4CCCCC4)cc3C(=O)N([C@H](C)CO)C[C@@H]2C)cc1`, the inhibition was -0.3% (inactive).

`COC(=O)C1=C(C)N(Cc2cccc(C(F)(F)F)c2)C(=NCc2cccc(C(F)(F)F)c2)NC1c1ccccc1C(F)(F)F` (stereo unspecified): the inhibition was 4.19% (inactive). With `COC(=O)c1sc(N2CCN(Cc3ccccc3)CC2)nc1N`, the inhibition was 6.27% (inactive).

As for `COC(=O)C(C(=O)OC)c1ccccc1NS(=O)(=O)c1cccc2ccccc12`, the inhibition is -1.63% (inactive). Regarding `COC(=O)Cc1nnn2c1[C@H](C)[C@H](c1ccccc1[N+](=O)[O-])OCC2`, the inhibition was 5.28% (inactive).

`CCn1c2ccccc2c2cc(NC(=S)N3CCOCC3)ccc21`: the inhibition was -2.05% (inactive). Take `COc1ccc(SSc2ccc(OC)cc2C(=O)O)c(C(=O)O)c1`: the inhibition was -8.33% (inactive). On to `COC(=O)N1Cc2ccnnc2CC1c1ccccc1Br` (stereo unspecified), for which the inhibition was 7.59% (inactive). As to `CC(=O)N1C[C@@H](CO)[C@@H](N(C)C(=O)C(C)(C)C)C[C@H]1c1ccccc1Br`, the inhibition is -5.76% (inactive).

On to `C=CCC[C@@H](CCCCC)OC(=O)/C=C/[C@@H](O)[C@H](O)C[C@H](O)CC=C`, for which the inhibition is 26.7% (active).

`Clc1cccc2c1C1CC2CCN1Cc1ccccc1` (stereo unspecified): the inhibition is -8.11% (inactive). Under `CCOc1cc(/C=N/NC(=O)c2ccncc2)cc(Br)c1O` stands -12.7% (inactive); under `COCc1[nH]nc2c1C(c1ccccc1)N(c1ccccc1)C2=O` (stereo unspecified), -1.83% (inactive); under `COC(=O)[C@]12C[C@H](CC(=O)NCc3ccc(OC)c(OC)c3)C(=O)N(Cc3ccccc3)C1=C[C@H](C(C)C)O[C@@H]2C1CC1`, -17.1% (inactive).

In the case of `C=CCN=C1NC(c2cccc(C(F)(F)F)c2)C(C(=O)OC)=C(C)N1C` (stereo unspecified), the inhibition was -4.81% (inactive).

As to `O=C(NCc1ccccc1)[C@H]1CCCN1C(=O)[C@@H]1CCCN1C(=O)c1ccc(Cl)cc1Cl`, the inhibition is -1.03% (inactive). For `CCCc1ccc(OCc2ccc(C(=O)N/N=C/c3cccc([N+](=O)[O-])c3)o2)c(OC)c1` the value was -0.67% (inactive).
